Records with an inconclusive call do not appear. Unmarked numbers belong to inactive results. Activity calls are given as the source filed them. The call rests on the fitted dose curve.
The compounds below were run against Nucleoprotein (Lymphocytic choriomeningitis virus (strain Armstrong)) (UniProt P09992) (assay: qHTS for Inhibitors of the Functional Ribonucleoprotein Complex (vRNP) of Lymphocytic Choriomeningitis Arenaviruses (LCMV): LCMV Primary Screen - GLuc reporter signal (AID 1347086; further: nearly all actives have a fitted effect of over 70% in size)). Conditions: LCMV minigenome vRNP cell assay, Gaussia luciferase reporter; series mostly up to 57.5 µM; activity change, negative = inhibition: at the top concentration.
Chain of Nucleoprotein (Lymphocytic choriomeningitis virus (strain Armstrong)) (P09992 whole entry, looked up): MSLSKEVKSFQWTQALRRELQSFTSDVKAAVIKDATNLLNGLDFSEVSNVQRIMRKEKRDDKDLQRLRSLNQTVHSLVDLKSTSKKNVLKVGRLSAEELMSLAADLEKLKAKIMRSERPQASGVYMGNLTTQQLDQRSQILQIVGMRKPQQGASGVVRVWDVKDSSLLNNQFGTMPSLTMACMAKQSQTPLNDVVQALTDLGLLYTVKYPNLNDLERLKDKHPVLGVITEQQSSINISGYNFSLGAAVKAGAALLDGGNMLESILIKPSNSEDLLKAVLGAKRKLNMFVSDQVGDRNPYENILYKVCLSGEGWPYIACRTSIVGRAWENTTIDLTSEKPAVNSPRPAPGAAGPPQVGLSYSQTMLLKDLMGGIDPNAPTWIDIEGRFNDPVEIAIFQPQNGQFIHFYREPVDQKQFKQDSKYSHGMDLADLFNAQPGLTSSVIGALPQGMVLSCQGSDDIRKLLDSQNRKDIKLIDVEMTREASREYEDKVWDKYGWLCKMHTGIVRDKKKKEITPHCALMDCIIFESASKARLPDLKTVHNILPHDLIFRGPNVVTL
For `O=C1OC(OC(=O)c2cccnc2Nc2cccc(C(F)(F)F)c2)c2ccccc21` (centres undefined), the “activity change, negative = inhibition” value was -3.64%. `C=CCSCC1Nc2cc(Cl)c(S(N)(=O)=O)cc2S(=O)(=O)N1` (centres undefined) was tested, and the “activity change, negative = inhibition” value was -0.194%. `C=CCc1ccccc1OCC(O)CNC(C)C` (centres undefined) was tested, and the Potency was “inactive”. In the case of `FC(F)(F)C(F)(F)C(F)(F)C(F)(F)C(F)(F)C(F)(F)C(F)(F)C(F)(F)Br`, the “activity change, negative = inhibition” value is reported as -0.432%. `Nc1ccc(N=Nc2ccccc2)c(N)n1` was tested, and the “activity change, negative = inhibition” value was 11.3%. With `C[N+]1(CC2COC(c3ccccc3)(C3CCCCC3)O2)CCCCC1` (centres undefined) the “activity change, negative = inhibition” value was 13.7%. With `O=C1C(c2[nH]c3ccccc3c2O)=Nc2ccccc21` the “activity change, negative = inhibition” value was 6.76%. `Oc1c(Cl)cc(Cl)c2cccnc12` was tested, and the Potency was “inactive”. In the case of `NC(=O)CCCCC1CCSS1` (centres undefined), the “activity change, negative = inhibition” value is reported as 17.2%. With `CC(C)(Cc1c[nH]c2ccccc12)NCC(O)COc1ccccc1C#N` (centres undefined) the “activity change, negative = inhibition” value was 11.1%. `COc1cc2[nH]c(=O)[nH]c(=O)c2cc1OC` was tested, and the “activity change, negative = inhibition” value was -1.69%. For `CC(Oc1c(Cl)cccc1Cl)C1=NCCN1` (centres undefined), the “activity change, negative = inhibition” value was -2.71%. For `O=C1c2ccccc2C(=O)C1c1ccc(Br)cc1`, the “activity change, negative = inhibition” value was 4.76%. `CCCCOc1cc(C(=O)OCCN(CC)CC)ccc1N` was tested, and the “activity change, negative = inhibition” value was 10.5%. For `C=C1C[C@H]2[C@@H]3C=C(C)C4=CC(=O)CC[C@]4(C)[C@H]3CC[C@]2(C)[C@@]1(OC(C)=O)C(C)=O`, the “activity change, negative = inhibition” value was -3.5%. In the case of `C[C@]12CCC(=O)C=C1CC[C@@H]1[C@@H]2[C@@H](O)C[C@@]2(C)[C@H]1CC[C@]2(O)C(=O)CO`, the Potency is reported as “inactive”. `Cc1c(Cl)cccc1Nc1ccccc1C(=O)O` was tested, and the “activity change, negative = inhibition” value was -5.37%. With `CCC(=O)O[C@]1(C(=O)SCF)[C@H](C)C[C@H]2[C@@H]3C[C@H](F)C4=CC(=O)C=C[C@]4(C)[C@@]3(F)[C@@H](O)C[C@@]21C` the Potency was 17.2 µM (active). `CCN(CC)CCOC(=O)C(c1ccccc1)c1ccccc1` was tested, and the “activity change, negative = inhibition” value was 9.35%. In the case of `CCCCc1cc2ccccc2c(OCCN(C)C)n1`, the “activity change, negative = inhibition” value is reported as 2.83%. For `CCCC(=O)OC[C@@H](OC(=O)CCC)[C@@H](OC(=O)CCC)[C@H](Cn1c2nc(=O)[nH]c(=O)c-2nc2cc(C)c(C)cc21)OC(=O)CCC`, the “activity change, negative = inhibition” value was 2.68%. `C[N+]1(CC2COC(c3ccccc3)(c3ccccc3)O2)CCCCC1` (centres undefined) was tested, and the “activity change, negative = inhibition” value was -1.42% [at 24.7 µM]. With `CCN(CC)C(=O)c1cccc(C)c1` the “activity change, negative = inhibition” value was 0.805%. For `NNC(=O)CP(=O)(c1ccccc1)c1ccccc1`, the “activity change, negative = inhibition” value was -4.52%. In the case of `CN(C)CCCO[C@@H]1[C@H]2OC(C)(C)O[C@H]2O[C@@H]1C(O)CO` (some centres undefined), the “activity change, negative = inhibition” value is reported as 2.04%. For `CC(C)(Oc1ccc(CCNC(=O)c2ccc(Cl)cc2)cc1)C(=O)O`, the Potency was “inactive”. In the case of `CC(C)OC(=O)C(C(=O)OC(C)C)=C1SC=CS1`, the Potency is reported as “inactive”. For `NCCc1cnc[nH]1`, the Potency was “inactive”. With `O=c1[nH]c2ccccc2c(=O)n1CCCl` the “activity change, negative = inhibition” value was 10.2%. For `C[C@]12CCC(=O)C=C1C=C[C@@H]1[C@@H]2CC[C@@]2(C)[C@H]1CC[C@@]21CCC(=O)O1`, the “activity change, negative = inhibition” value was -10.2%. For `C[C@]12CC[C@@H]3c4ccc(O)cc4CC[C@H]3[C@@H]1CCC2=O`, the Potency was “inactive”. For `CN(C)CCN1C(=O)c2ccccc2N(C)c2ccccc21`, the “activity change, negative = inhibition” value was 0.629%. `CN1C[C@H](C(=O)N[C@]2(C)O[C@@]3(O)[C@@H]4CCCN4C(=O)[C@H](Cc4ccccc4)N3C2=O)C[C@@H]2c3cccc4[nH]cc(c34)C[C@H]21` was tested, and the Potency was “inactive”. `CCC1Nc2cc(Cl)c(S(N)(=O)=O)cc2S(=O)(=O)N1` (centres undefined) was tested, and the “activity change, negative = inhibition” value was -5.12%. In the case of `CC(O)COc1ccccc1` (centres undefined), the “activity change, negative = inhibition” value is reported as 14.6%. `CCN(CC)CC(=O)OCC(=O)[C@@]1(O)CC[C@H]2[C@@H]3CCC4=CC(=O)CC[C@]4(C)[C@H]3[C@@H](O)C[C@@]21C` was tested, and the “activity change, negative = inhibition” value was 22.6%. For `CC(C)c1cc2c(cc1S(=O)(=O)O)[C@@]1(C)CCC[C@@](C)(C(=O)O)[C@@H]1CC2`, the “activity change, negative = inhibition” value was 13.2%. `C[C@@H]1CC[C@@]2(OC1)O[C@H]1C[C@H]3[C@@H]4CC[C@H]5C[C@@H](O)CC[C@]5(C)[C@H]4CC(=O)[C@]3(C)[C@H]1[C@@H]2C` was tested, and the activity change, negative = inhibition was 19.7% [at 5.82 µM]. With `CC1=CC(=O)c2ccccc2C1=O` the Potency was “inactive”.
On the % scale 0 is the no-effect control and ±100 the full control effect; potency means the concentration at half of the fitted maximal effect.
